# CF NFkB inh = inhibitors of PAF-induced NF-kB signaling, primary screen, cell-based, GFP fluorescence, uHTS. KKLEB NF-kB-GFP reporter, GFP fluorescence overnight. inhibition, % at 5 µM. 0.86% of 360,000 active. AID 588850, 2011;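 active = at least 50% inhibition at 5 µM, scaled per plate between neutral and stimulator controls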;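 also: PAF is a Pseudomonas aeruginosa culture filtrate used as stimulus; plate controls were PAF-stimulated DMSO wells for no effect and unstimulated DMSO wells for full effect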
# Peg3 prom inh = Peg3 promoter-driven luciferase inhibitors, primary screen, cell-based, HeLa, luciferase luminescence | HeLa PEG-Prom luciferase reporter, overnight | inhibition, % at 20 µM | 1.7% of 360,000 active;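 active = inhibition of at least 50% at 20 µM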
# ABHD5-PLIN5 inh = ABHD5-PLIN5 interaction inhibitors, primary screen, cell lysate, split luciferase complementation, luminescence; Perilipin-5 (Homo sapiens) + 1-acylglycerol-3-phosphate O-acyltransferase ABHD5 (Homo …; inhibition, % at 4 µM; 0.78% of 360,000 active; Split G. princeps luciferase complementation, 4 h; AID 602281, 2012;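 active = inhibition above the mean inhibition across every tested compound plus 3 SD, cut at about 22% in these data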;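 also: 0% = DMSO only wells and the 100% control is not disclosed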
# Target sequence (Q00G26 whole entry, looked up): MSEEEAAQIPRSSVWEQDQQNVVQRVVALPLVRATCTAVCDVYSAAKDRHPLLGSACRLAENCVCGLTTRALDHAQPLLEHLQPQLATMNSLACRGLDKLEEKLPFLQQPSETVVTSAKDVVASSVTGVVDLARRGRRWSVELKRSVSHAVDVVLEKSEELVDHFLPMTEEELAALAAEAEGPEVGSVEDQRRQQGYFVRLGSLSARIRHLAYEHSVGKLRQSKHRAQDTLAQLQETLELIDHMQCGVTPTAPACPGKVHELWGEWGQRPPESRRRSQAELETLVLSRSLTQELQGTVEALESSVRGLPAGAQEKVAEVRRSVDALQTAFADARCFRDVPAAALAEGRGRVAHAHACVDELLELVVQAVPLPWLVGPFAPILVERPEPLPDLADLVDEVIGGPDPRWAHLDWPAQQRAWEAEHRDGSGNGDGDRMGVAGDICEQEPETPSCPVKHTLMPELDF
# Target sequence (Q8WTS1 whole entry, looked up): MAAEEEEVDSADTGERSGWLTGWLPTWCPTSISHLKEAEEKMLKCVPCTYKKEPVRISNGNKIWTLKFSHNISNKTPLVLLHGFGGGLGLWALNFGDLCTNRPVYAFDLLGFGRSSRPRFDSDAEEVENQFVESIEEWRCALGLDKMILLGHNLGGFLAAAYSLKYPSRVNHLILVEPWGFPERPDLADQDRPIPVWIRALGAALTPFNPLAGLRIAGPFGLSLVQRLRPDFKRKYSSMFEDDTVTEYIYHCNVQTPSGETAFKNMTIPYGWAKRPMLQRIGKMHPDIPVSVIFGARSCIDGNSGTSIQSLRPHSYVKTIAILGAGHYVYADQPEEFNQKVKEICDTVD
# KKLEB tox = cytotoxicity in KKLEB CF airway cells, primary screen, cytotoxicity control for CF NF-kB inhibitor project, cell-based, uHTS, fluorescence assay plates; KKLEB CF airway cells viability, ATPlite luminescence, overnight; hits give low values; cells stimulated with P. aeruginosa culture filtrate; activity change (cytotoxicity), % at 5 µM; 0.36% of 360,000 active;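 active = corrected activity change at or below -50% at 5 µM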
# HIF-2a block = HIF-2a reporter inhibitors, primary screen, luminescence, 786-0 RCC cells; 786-0 RCC cells HIF-2a reporter, luciferase luminescence, overnight; inhibition, % at 18.8 µM; 0.72% of 360,000 active; AID 624352, 2012;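 active = inhibition of the luminescence signal of 40% or more relative to plate controls, in a single-dose primary screen at 18.75 µM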
# MITF TRPM1 inh = inhibitors of MITF-dependent TRPM1 promoter reporter, primary screen, cell-based, SK-MEL-5, single point, luciferase; AID 488899, 2010; 0.83% of 330,000 active; SK-MEL-5 TRPM1 promoter luciferase, 24 h; inhibition, % at 12.5 µM;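 active = mean inhibition across replicates of 60% or more, whatever share of single replicates reaches that level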
# The depositor's hits bear a star; ? = inconclusive; . = no result given. Shown are actives, neighbours in structure and some others; about 3% of the full set was active somewhere.
SMILES,CF NFkB inh,Peg3 prom inh,ABHD5-PLIN5 inh,KKLEB tox,HIF-2a block,MITF TRPM1 inh
C=CCNc1nc(NCc2ccc(NC(C)=O)cc2)c2sc(-c3ccccc3)cc2n1,-6.6,-116.0,21.2,-60.5*,-62.7,.
COc1ccc(N2C(=O)CSC2c2ccc(F)cc2)cc1 (stereo unspecified),11.6,3.3,9.3,-10.5,11.2,-10.9
Cc1cc(C)cc(OCC(=O)OCc2nnc(-c3ccccc3)o2)c1,-0.3,-9.6,1.4,8.4,-13.2,6.3
CCCCn1cnc2c(SCc3ccc(Br)cc3)nc(N)nc21,17.1,-35.4,9.0,-6.0,-94.7,-38.6
Oc1[nH]c2ccccc2c1N=Nc1nc(Nc2ccccc2)nc(N2CCOCC2)n1,34.4,69.7*,7.1,-14.9,-16.3,-7.6
Cc1c(S(=O)(=O)Nc2cccc3ccccc23)c(=O)n(C)c(=O)n1C,4.8,19.0,6.4,-8.0,21.7,7.1
Cc1ccc(C(=O)OCC(=O)NCc2ccco2)cc1,-0.2,-12.3,-0.2,0.8,-4.4,-9.6
Cn1nnnc1Sc1ncnc2scc(-c3ccccc3)c12,38.0,49.2,2.4,-24.5,59.6*,36.1
Cc1ccc(S(=O)(=O)N2CCC(C(=O)NNC(=O)c3cccnc3)CC2)cc1,-13.0,16.8,4.2,-10.2,20.7,1.1
CCN(CC)CC(O)Cn1c2ccccc2c2ccccc21 (stereo unspecified),6.5,-22.6,10.8,2.7,0.3,-15.1
CSc1ccc(NC(=O)NCCCN2CCC(Cc3ccccc3)CC2)cc1,0.4,66.1*,4.5,-5.5,7.3,-0.4
CCc1cc(-c2[nH]ncc2-c2ccc3c(c2)OCO3)c(O)cc1O,84.9*,69.2*,-0.8,-5.5,20.6,10.1
O=C1Nc2ccc(Br)cc2C12NNc1ccccc1O2 (stereo unspecified),-82.7,67.3*,5.0,6.9,-26.3,16.2
O=C1c2ccccc2-c2onc3ccc(NCc4ccco4)c1c23,-114.1,-6.2,22.4*,8.2,-49.2,22.8
O=C(N/N=C/c1ccc(N2CCOCC2)s1)c1ccc(O)cc1,-18.6,-24.9,-6.4,5.6,-46.1,.
Cc1ccc(NC(=O)NCC2CCN(Cc3cccc(Cl)c3)CC2)cc1Cl,17.4,83.1*,12.0,-16.7,4.5,51.5
COc1ccc(-c2cc(CNc3nc(NC(C)C)nc4cc(-c5ccccc5)sc34)on2)cc1,-28.5,78.0*,6.6,-20.3,-23.0,.
O=C(NCc1ccc(Cl)cc1)c1ccc(CSc2nc3ccncc3[nH]2)cc1,18.1,31.3,-2.4,-3.1,3.2,-3.0
CCc1noc(C)c1C(=O)Nc1cc(Cl)ccc1N1CCCC1,-10.8,6.1,-4.3,-4.8,4.4,-0.6
CC(=O)Nc1ccc(Nc2nc(-c3sc(C)nc3C)cs2)cc1,-0.3,-76.2,-7.2,4.9,-183.1,-0.2
COc1ccc2c(c1)c(C(=O)N/N=C/c1ccc(OC)c(OC)c1)c(C)n2C,-9.9,7.6,-5.9,11.8,-6.2,9.0
CN(Cc1cn[nH]c1-c1ccc2c(c1)OCO2)C1CCOCC1,2.2,7.6,-1.5,-7.5,0.8,-0.4
COc1ccccc1NC(=O)c1ccc(-n2cccn2)nc1,1.5,-33.5,-1.8,-2.0,-28.2,-9.6
COc1cc(OC)cc(C(=O)NNC(=O)c2nn(C)c(=O)c3ccccc23)c1,0.4,-6.6,2.5,-3.2,-18.3,0.1
COc1ccc(NC(=O)CSc2ccccc2)c(OC)c1,4.9,-228.9,2.9,-1.1,-198.1,-41.2
SMILES,CF NFkB inh,Peg3 prom inh,ABHD5-PLIN5 inh,KKLEB tox,HIF-2a block,MITF TRPM1 inh
Cc1ccc(C)c(S(=O)(=O)NC(C)C(=O)NCc2ccccn2)c1 (stereo unspecified),7.3,12.4,-6.7,-10.6,9.6,-10.2
CCc1nc2ccc(C(=O)NCc3cccs3)cn2c1N(CC)Cc1cccc(Br)c1,-11.5,56.6*,8.4,3.6,7.1,.
CC(=O)Nc1ccc(C(=O)Nc2nc(-c3ccccn3)cs2)cc1,15.7,-27.0,2.1,-9.8,-75.3,-10.7
NC(N)=N/N=C/c1ccc(OCc2ccccc2)cc1,-4.6,54.1*,4.5,-12.1,-115.3,-1.5
N#CCOC(=O)/C=C/c1ccc2c(c1)OCO2,5.9,-4.8,-4.0,8.4,2.4,3.3
CN(C(=O)c1cc2ccccc2oc1=O)C1(C)CCS(=O)(=O)C1 (stereo unspecified),16.1,-5.1,2.1,-10.3,8.9,-4.6
N#Cc1ccc(NC(=O)Nc2ccc(Oc3ccc(NC(=O)Nc4ccc(C#N)cc4)cc3)cc2)cc1,-11.1,57.2*,-9.8,14.6,-36.1,?
CCOC(=O)/C(=C/c1ccc(OC(=O)c2ccncc2)cc1)C(C)=O,8.0,5.7,9.0,-4.3,10.2,8.0
O=C(OCCSCCOC(=O)C1CC=CCC1)C1CC=CCC1 (stereo unspecified),-23.8,-19.9,2.8,-8.3,-0.5,0.3
C=C1C(=O)CC2=C1[C@](Cc1ccc(F)cc1)(C(=O)OC)N(C(=O)c1ccccc1)C2,.,.,7.3,.,14.2,.
O=C(CN1CC(=O)Oc2ccccc21)OCC(=O)c1ccccc1,50.1*,58.5*,-2.1,-58.8*,17.9,16.4
O=C(Nc1cccc(Cl)c1)Nc1nnc(CSCCOc2ccc(Cl)cc2)s1,43.7,36.1,-1.0,-26.2,2.2,67.5*
Cc1cc(N)n(Cc2cccs2)n1,-8.8,-0.7,-7.7,-4.7,0.7,.
CN1CCN(C(=O)C2Cc3c(-c4ccc5c(c4)OCO5)ccnc3O2)CC1 (stereo unspecified),-20.4,13.5,-0.7,22.3,6.0,.
COc1cc2c(cc1NC(=O)C(Cl)Cl)-c1ccc(NC(=O)C(Cl)Cl)cc1C2,-10.2,95.6*,-7.4,-14.2,-59.6,74.2*
C=CCC[C@H](Cc1ccc(F)cc1)C(=O)OC[C@@H](Cc1c[nH]c2ccccc12)NC(=O)[C@H](CC=C)CC(=O)N(CCO)Cc1ccccc1,14.3,64.5*,-1.4,-12.0,-10.2,16.9
COc1ccc(C(=O)C(CCC(CNC(C)(C)C)C(=O)c2ccc(OC)cc2)CNC(C)(C)C)cc1 (stereo unspecified),41.7,104.7*,41.4*,-27.4,45.0*,95.4*
Cc1cc(Br)ccc1SCC(=O)OCC(O)=C(C#N)c1nc2ccccc2[nH]1,-8.2,66.5*,6.7,-14.0,-3.3,16.6
O=C(NCCC1=CCCCC1)C1CCN(S(=O)(=O)c2cccc(C(F)(F)F)c2)CC1,-7.6,9.7,3.3,0.8,5.7,2.1

# Screening data (PubChem BioAssay)
